80 compounds from PubChem BioAssay AID624137 (Broad Institute, 2012) can be followed below.

The whole screen tested about 31,000 compounds, of which about 360 (1.2%) were called active. The rule behind the calls is not given here. This excerpt belongs to a sample that is enriched for actives.

DNA-binding protein inhibitor ID-4 (Homo sapiens), sequence (P47928 whole entry, looked up): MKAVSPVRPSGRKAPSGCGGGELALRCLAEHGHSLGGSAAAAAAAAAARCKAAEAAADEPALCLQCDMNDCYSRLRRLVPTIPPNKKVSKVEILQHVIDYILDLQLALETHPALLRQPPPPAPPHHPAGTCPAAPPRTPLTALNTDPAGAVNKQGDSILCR

This test concerns the target DNA-binding protein inhibitor ID-4 (Homo sapiens) (UniProt P47928). Put plainly: PubChem AID 624137.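 Note: a binder raises fluorescence above local background on the spot.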 The conditions noted are these: small molecule microarray, Flag-ID4 binding, fluorescence F/B.
In the case of `CCOC(=O)c1c(NC(=O)C(C)Oc2ccc3c(C)cc(=O)oc3c2)sc2c1CCC2` (stereo not given), the call was inactive. In the case of `COc1ccccc1-c1cnc2c(c1)C(=O)N([C@@H](C)CO)C[C@H](C)[C@H](CN(C)CC1CCOCC1)O2`, the compound was classed as inactive. For `C[C@@H]1CN([C@H](C)CO)C(=O)c2cc(-c3ccccc3F)cnc2O[C@H]1CN(C)C(=O)CN(C)C` the value was “inactive”. For `C[C@@H]1CN([C@@H](C)CO)C(=O)c2cc(C#CCN(C)C)cnc2O[C@@H]1CN(C)Cc1ccccn1`, the call was inactive. The entry for `C[C@H](CO)N1C[C@H](C)[C@H](CN(C)C(=O)Nc2ccccc2)Oc2ccc(NC(=O)CCN3CCOCC3)cc2CC1=O` is “inactive”; for `C[C@@H]1CN([C@H](C)CO)C(=O)c2cc(C#Cc3cccc(F)c3)cnc2O[C@H]1CN(C)Cc1ccccn1` it is “inactive”. As to `C[C@@H]1CN([C@@H](C)CO)S(=O)(=O)c2ccc(-c3ccc(C(=O)N(C)C)cc3)cc2O[C@@H]1CN(C)Cc1ccccc1C(=O)O`, the call was inactive. The entry for `C[C@@H]1CN([C@H](C)CO)C(=O)Cc2cc(NC(=O)Nc3ccc(F)cc3)ccc2O[C@@H]1CN(C)Cc1ccc2c(c1)OCO2` is “inactive”. The entry for `C[C@@H]1CN([C@@H](C)CO)C(=O)c2cc(NS(C)(=O)=O)ccc2O[C@@H](C)CCCCO[C@@H]1CN(C)C(=O)c1ccccc1` is “active”; for `C[C@@H]1CN([C@@H](C)CO)C(=O)Cc2cc(NC(=O)CCN3CCOCC3)ccc2O[C@@H]1CN(C)C(=O)Nc1cccc2ccccc12` it is “active”. With `CC(C)C#Cc1ccc2c(c1)O[C@@H](CN(C)CC1CCOCC1)[C@H](C)CN([C@H](C)CO)S2(=O)=O`, the call was inactive.

With `C[C@H]1CN([C@@H](C)CO)C(=O)c2cc(-c3ccc(C#N)cc3)cnc2O[C@@H]1CN(C)Cc1ccncc1`, the compound was classed as active. For the compound `C[C@@H]1CN([C@H](C)CO)C(=O)c2cc(-c3cccc(F)c3)cnc2O[C@@H]1CN(C)C`, the compound was classed as inactive.

For `C[C@H]1CN([C@@H](C)CO)S(=O)(=O)c2ccc(-c3cccc(F)c3)cc2O[C@@H]1CN(C)C`, the outcome was inactive.

For `C[C@@H]1CN([C@@H](C)CO)C(=O)c2cc(Br)cnc2O[C@@H]1CN(C)C(=O)C1CCCCC1`, the call was inactive. For `CO[C@@H]1CN(C)C(=O)c2cc(NC(=O)c3ccccc3F)ccc2OC[C@@H](C)N(CC2CC2)C[C@H]1C` the value was “inactive”. For `C[C@@H]1CN([C@H](C)CO)C(=O)c2ccccc2-c2ccccc2CO[C@@H]1CN(C)S(=O)(=O)CC(F)(F)F` the value was “inactive”. The entry for `COC(=O)C[C@@H]1C[C@H]2c3cc(NC(=O)NC4CCCC4)ccc3O[C@H]2[C@H](CO)O1` is “inactive”; for `C[C@@H]1CN([C@H](C)CO)S(=O)(=O)c2ccc(C#CCN(C)C)cc2O[C@@H]1CN(C)C` it is “inactive”.

Take `O=C(C[C@H]1C=C[C@@H](NC(=O)CC2CC2)[C@H](CO)O1)NCc1ccc(-c2ccccc2)cc1`: the outcome was inactive. The entry for `O=C(O)/C(=C/C(=O)c1ccc(F)cc1)Nc1ccc2[nH]c(=O)[nH]c2c1` is “inactive”; for `CCCN(C)C[C@@H]1OCc2cnnn2CCCC(=O)N([C@H](C)CO)C[C@@H]1C` it is “inactive”; for `CCC(=O)N[C@H]1C=C[C@@H](CC(=O)NCC2CCCCC2)O[C@H]1CO` it is “inactive”. As for `C[C@H](CO)N1C[C@H](C)[C@H](CN(C)Cc2ccccc2)Oc2ncc(-c3ccccc3)cc2C1=O`, the call was inactive. Take `C[C@H]1CN([C@@H](C)CO)S(=O)(=O)c2ccc(C3=CCCCC3)cc2O[C@@H]1CN(C)Cc1ccccc1`: the compound was classed as inactive. Regarding `Cc1noc(C)c1NC(=O)N[C@H]1CC[C@H](CC(=O)N2CCCCC2)O[C@@H]1CO`, the compound was classed as inactive. For `c1ccc2[nH]c(CSc3nc4ccccc4[nH]3)nc2c1` the value was “inactive”; for `COc1cc(NC(=O)COc2ccccc2Br)c(OC)cc1Cl`, “inactive”; for `CCCN(C)C[C@@H]1Oc2ncc(C#CC3CC3)cc2C(=O)N([C@H](C)CO)C[C@H]1C`, “inactive”.

On to `COc1ccccc1-c1cnc2c(c1)C(=O)N([C@H](C)CO)C[C@H](C)[C@H](CN(C)Cc1cccnc1)O2`, for which the outcome was inactive. Consider `O=C(NCC[C@H]1CC[C@@H](NC(=O)C2CCCCC2)[C@@H](CO)O1)c1ccc(F)cc1`, for which the compound was classed as inactive. The entry for `Cc1ccc(-c2ccc3c(c2)O[C@H](CN(C)C)[C@@H](C)CN([C@@H](C)CO)S3(=O)=O)cc1` is “inactive”; for `O=C(CSc1nnnn1-c1ccccc1)Nc1ccccc1C(=O)c1ccccc1` it is “inactive”. For the compound `CCn1c(SCC(=O)Nc2sc3c(c2C#N)CCCC3)nnc1-c1ccccc1O`, the result was active.

`C[C@H](CO)N1C[C@H](C)[C@H](CN(C)CC2CC2)Oc2cc(-c3ccc(F)cc3)ccc2S1(=O)=O`: the compound was classed as inactive. For `C/C=C/c1ccc2c(c1)O[C@H](CN(C)C)[C@H](C)CN([C@H](C)CO)S2(=O)=O` the value was “inactive”.

Take `C[C@@H]1CN([C@H](C)CO)S(=O)(=O)c2ccc(-c3cccc(C#N)c3)cc2O[C@@H]1CN(C)C(=O)Nc1ccccc1F`: the result was active. The entry for `CCn1c(SCC(=O)Nc2cc(Cl)c(Cl)cc2Cl)nnc1-c1ccccc1Cl` is “inactive”; for `O=C(C[C@@H]1C=C[C@H](NC(=O)CCN2CCCCC2)[C@H](CO)O1)NCc1ccc(Cl)c(Cl)c1` it is “inactive”; for `CC(=O)N[C@@H]1C=C[C@H](CC(=O)NCC2CCCCC2)O[C@H]1CO` it is “inactive”. For `COc1cccc(-c2cnc3c(c2)C(=O)N([C@@H](C)CO)C[C@@H](C)[C@@H](CN(C)Cc2ccc(C(=O)O)cc2)O3)c1` the value was “inactive”. For `COc1ccccc1-c1ccc2c(c1)O[C@H](CN(C)C(=O)c1cccnc1)[C@@H](C)CN([C@H](C)CO)S2(=O)=O` the value was “inactive”; for `CNC[C@H]1Oc2cc(C#CC3CCCC3)ccc2S(=O)(=O)N([C@H](C)CO)C[C@@H]1C`, “inactive”.

Turning to `CCCC#Cc1ccc2c(c1)O[C@@H](CN(C)CCC)[C@@H](C)CN([C@H](C)CO)S2(=O)=O`, the outcome was inactive. For `CNC[C@@H]1Oc2cc(C#Cc3ccc(F)cc3)ccc2S(=O)(=O)N([C@@H](C)CO)C[C@H]1C` the value was “inactive”.

For `C[C@@H]1CCCCO[C@@H](CN(C)C(=O)c2ccccc2)[C@H](C)CN([C@@H](C)CO)C(=O)c2cc(NS(C)(=O)=O)ccc2O1`, the result was inactive. For `COc1ccc(NC(=O)N[C@@H]2C=C[C@H](CC(=O)NC3CCC3)O[C@@H]2CO)cc1`, the result was inactive. For `O=C(C[C@H]1C=C[C@H](NS(=O)(=O)c2ccc(F)cc2)[C@H](CO)O1)NCc1ccncn1` the value was “inactive”. As for `CNC[C@@H]1Oc2cc(C#CC3CCCC3)ccc2S(=O)(=O)N([C@@H](C)CO)C[C@@H]1C`, the outcome was inactive. Consider `CN(C)C(=O)C[C@H]1C=C[C@@H](NC(=O)c2ccc(F)cc2)[C@@H](CO)O1`, for which the result was inactive. `C[C@@H]1CN([C@H](C)CO)C(=O)c2cc(C3=CCCC3)cnc2O[C@H]1CN(C)C`: the outcome was inactive. For `N#Cc1c(NC(=O)C2CC(Cl)=CCC2C(=O)O)sc2c1CCC2` (stereo not given) the value was “active”; for `CCC(Oc1cccc(NC(=O)c2ccccc2[N+](=O)[O-])c1)C(=O)c1ccccc1` (stereo not given), “inactive”; for `C[C@H](CO)N1C[C@H](C)[C@@H](CN(C)Cc2ccccn2)Oc2ncc(C3=CCCC3)cc2C1=O`, “inactive”. Consider `C/C=C/c1ccc2c(c1)O[C@@H](CN(C)CC1CCOCC1)[C@@H](C)CN([C@H](C)CO)S2(=O)=O`, for which the compound was called inactive.

On to `O=C(C[C@@H]1CC[C@@H](NS(=O)(=O)c2ccc(F)cc2)[C@H](CO)O1)NCc1ccc(Cl)c(Cl)c1`, for which the outcome was inactive. Turning to `O=C(C[C@@H]1C=C[C@H](NC(=O)CN2CCOCC2)[C@@H](CO)O1)NCc1cccc(F)c1`, the compound was called inactive. As for `C[C@H]1CN([C@@H](C)CO)C(=O)c2cc(Br)cnc2O[C@H]1CN(C)CC1CCCC1`, the compound was called inactive. For `CN(C)c1ccc(NC(=O)CN(C)S(=O)(=O)c2ccc(Br)cc2)cc1`, the compound was classed as inactive. For `C[C@@H]1CN([C@H](C)CO)C(=O)c2cc(C#CC3CC3)cnc2O[C@@H]1CN(C)Cc1ccccn1` the value was “inactive”; for `COCC(=O)Nc1ccc2c(c1)[C@H]1C[C@H](CC(=O)NCc3cccnc3)O[C@H](CO)[C@H]1O2`, “inactive”. On to `CN(C)c1ccc2c(c1)[C@H]1C[C@H](CC(=O)NCc3ccc(Cl)cc3)O[C@H](CO)[C@H]1O2`, for which the compound was called inactive. For `CCC(=O)N(C)C[C@@H]1Oc2ncc(C#Cc3ccccc3)cc2C(=O)N([C@@H](C)CO)C[C@H]1C` the value was “inactive”; for `C[C@@H]1CN([C@@H](C)CO)S(=O)(=O)c2ccc(-c3cccc(C#N)c3)cc2O[C@@H]1CN(C)Cc1cccc(F)c1`, “inactive”. The entry for `CCNC(=O)C[C@@H]1CC[C@H](NC(=O)C2CCC2)[C@@H](CO)O1` is “inactive”; for `C[C@@H]1CN([C@@H](C)CO)S(=O)(=O)c2ccc(C#C[C@@H](C)O)cc2O[C@@H]1CN(C)C(=O)CN(C)C` it is “inactive”. As for `C[C@@H]1CN([C@@H](C)CO)C(=O)c2cc(/C=C/c3ccccc3)cnc2O[C@@H]1CN(C)C(=O)CN(C)C`, the outcome was inactive.

On to `CC(=O)N(C)C[C@H]1Oc2ncc(-c3cccc(F)c3)cc2C(=O)N([C@@H](C)CO)C[C@H]1C`, for which the compound was called inactive. `C[C@@H]1CN([C@H](C)CO)C(=O)c2cc(Br)cnc2O[C@@H]1CN(C)C(=O)C1CC1`: the compound was called inactive. Consider `CN(C)C(=O)C[C@H]1C=C[C@@H](NC(=O)C2CCC2)[C@@H](CO)O1`, for which the compound was called inactive. For `COc1cccc(S(=O)(=O)N[C@H]2C=C[C@H](CC(=O)NC3Cc4ccccc4C3)O[C@@H]2CO)c1` the value was “inactive”; for `CC(C)NC(=O)N(C)C[C@@H]1Oc2ccc(N(C)C)cc2C(=O)N([C@@H](C)CO)C[C@H]1C`, “inactive”; for `Cc1ccc(Cc2cncc(O)c2)cc1S(=O)(=O)O`, “active”. The entry for `C[C@@H]1CN([C@@H](C)CO)S(=O)(=O)c2ccc(C3=CCCC3)cc2O[C@@H]1CN(C)Cc1ccncc1` is “inactive”; for `COc1ccc(NC(=O)Cc2nc(-c3cc4ccccc4oc3=O)cs2)cc1` it is “inactive”. On to `CCC1=NN(C(=O)C(C)C)C(O)(c2ccc(Br)cc2)C1` (stereo not given), for which the compound was called inactive.

For `C[C@@H]1CN([C@@H](C)CO)C(=O)Cc2cc(NC(=O)Cc3cn(C)c4ccccc34)ccc2O[C@H]1CN(C)C(=O)NC1CCCCC1`, the call was inactive. Turning to `COc1ccccc1-c1cnc2c(c1)C(=O)N([C@@H](C)CO)C[C@H](C)[C@H](CN(C)C(=O)c1ccncc1)O2`, the compound was classed as inactive. `C[C@H](CO)N1C[C@H](C)[C@H](CN(C)C(=O)C2CCCCC2)Oc2ncc(C#CC3CC3)cc2C1=O`: the compound was called inactive.

Take `COc1cccc(-c2ccc3c(c2)O[C@H](CN(C)Cc2ccncc2)[C@H](C)CN([C@H](C)CO)S3(=O)=O)c1`: the call was inactive.
